Test results taken from ChEMBL document CHEMBL2218924, “A broad activity screen in support of a chemogenomic map for kinase signalling research and drug discovery” (Biochem J, 2013).

Target: T1, Tyrosine-protein kinase TXK (Homo sapiens) (UniProt P42681)
T1 sequence (whole entry): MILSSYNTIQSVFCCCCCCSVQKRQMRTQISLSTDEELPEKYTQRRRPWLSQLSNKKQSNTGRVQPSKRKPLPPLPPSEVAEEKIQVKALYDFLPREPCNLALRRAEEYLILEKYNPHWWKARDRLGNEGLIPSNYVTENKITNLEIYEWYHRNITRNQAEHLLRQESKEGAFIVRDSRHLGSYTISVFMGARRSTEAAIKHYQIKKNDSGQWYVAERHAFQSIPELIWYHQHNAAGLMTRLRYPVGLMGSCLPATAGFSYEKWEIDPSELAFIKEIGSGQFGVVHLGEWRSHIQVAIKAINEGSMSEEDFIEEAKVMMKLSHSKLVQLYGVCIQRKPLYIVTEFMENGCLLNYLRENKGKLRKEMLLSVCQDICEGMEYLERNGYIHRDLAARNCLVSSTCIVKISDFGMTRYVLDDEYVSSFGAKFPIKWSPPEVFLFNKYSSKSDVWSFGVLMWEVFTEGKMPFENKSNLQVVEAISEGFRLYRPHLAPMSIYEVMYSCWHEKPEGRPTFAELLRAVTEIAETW
Settings: at 1 µM

Compound | residual activity [%]
COC(=O)[C@@]1(O)C[C@H]2O[C@]1(C)n1c3ccccc3c3c4c(c5c6ccccc6n2c5c31)C(=O)NC4 | 35
CC(C)(C)c1cc(C=C(C#N)C#N)cc(Br)c1O | 112
COc1cc2ncnc(Nc3ccc(OCc4ccccc4)cc3)c2cc1OC | 97
COc1ccc2c(c1)/C(=C/c1cnc[nH]1)C(=O)N2 | 77
O=C1NC(=O)c2c1c1c3ccccc3n3c1c1c2c2ccccc2n1C1CCC3O1 | 71
CCn1cnc2c(Nc3cccc(Cl)c3)nc(N[C@@H]3CCCC[C@@H]3N)nc21 | 52
CC(C)[C@H](CO)Nc1nc(Nc2cccc(Cl)c2)c2ncn(C(C)C)c2n1 | 66
O=[N+]([O-])/C=C/c1ccc2c(c1)OCO2 | 76
O=C1c2ccccc2-c2nc3nnnn3nc21 | 103
CCc1nc(-c2ccc(OC)cc2)[nH]c1-c1ccncc1 | 100
O=c1[nH]c2ccccc2n1C1CCN(Cc2ccc(-c3nc4cc5[nH]cnc5cc4nc3-c3ccccc3)cc2)CC1 | 102
C[S+]([O-])c1ccc(-c2nc(-c3ccc(F)cc3)c(-c3ccncc3)[nH]2)cc1 (configuration not stated) | 77
O=C1Nc2ccc3ncsc3c2/C1=C/c1c[nH]cn1 | 82
COc1cc(OC)c(/C=C2\C(=O)Nc3ccccc32)c(OC)c1 | 107
COc1ccc2c(c[n+](C)c3c4cc5c(cc4ccc23)OCO5)c1OC | 94
c1cc(-c2cnn3cc(-c4ccc(OCCN5CCCCC5)cc4)cnc23)ccn1 | 44

Target: T1, Tyrosine-protein kinase TXK (Homo sapiens)
Settings: at 10 µM

Compound | residual activity [%]
COC(=O)[C@@]1(O)C[C@H]2O[C@]1(C)n1c3ccccc3c3c4c(c5c6ccccc6n2c5c31)C(=O)NC4 | 5
CC(C)(C)c1cc(C=C(C#N)C#N)cc(Br)c1O | 104
COc1cc2ncnc(Nc3ccc(OCc4ccccc4)cc3)c2cc1OC | 57
COc1ccc2c(c1)/C(=C/c1cnc[nH]1)C(=O)N2 | 46
O=C1NC(=O)c2c1c1c3ccccc3n3c1c1c2c2ccccc2n1C1CCC3O1 | 81
CCn1cnc2c(Nc3cccc(Cl)c3)nc(N[C@@H]3CCCC[C@@H]3N)nc21 | 10
CC(C)[C@H](CO)Nc1nc(Nc2cccc(Cl)c2)c2ncn(C(C)C)c2n1 | 16
O=[N+]([O-])/C=C/c1ccc2c(c1)OCO2 | 77
O=C1c2ccccc2-c2nc3nnnn3nc21 | 73
O=c1[nH]c2ccccc2n1C1CCN(Cc2ccc(-c3nc4cc5[nH]cnc5cc4nc3-c3ccccc3)cc2)CC1 | 94
C[S+]([O-])c1ccc(-c2nc(-c3ccc(F)cc3)c(-c3ccncc3)[nH]2)cc1 (configuration not stated) | 42
O=C1Nc2ccc3ncsc3c2/C1=C/c1c[nH]cn1 | 30
COc1cc(OC)c(/C=C2\C(=O)Nc3ccccc32)c(OC)c1 | 100
COc1ccc2c(c[n+](C)c3c4cc5c(cc4ccc23)OCO5)c1OC | 59
c1cc(-c2cnn3cc(-c4ccc(OCCN5CCCCC5)cc4)cnc23)ccn1 | 7
N/C(=N\[N+](=O)[O-])N/N=C\c1ccc(-c2cccc([N+](=O)[O-])c2)o1 | 80
